The conditions of experiment [1]: Ebola virus entry assay, green fluorescence channel.
For experiment [2] the following is noted: Ebola virus entry assay, blue channel fluorescence.
The conditions of experiment [3]: Ebola virus entry assay, ratio channel.
The conditions of experiment [4]: Ebola virus entry assay, reporter ratio channel; Channel type: primary.

A number with no mark means an inactive call. For some assays here: Results with a measured potency or affinity are listed apart. Activity calls are given as the source filed them. How the calls were made is not given here.
Wherever efficacy is given: 0% is about no effect.

On to `Oc1ccc(CCNCCCCCCNCCc2ccccc2)cc1O`, for which the efficacy in experiment [1] is 30.5%. Besides, the results for the AC50 in experiment [2], in experiment [3] and in experiment [4] were 1.12 µM (active), 1 µM (active) and 1 µM (active), respectively.
Turning to `CN(C)CCCN1c2ccccc2Sc2ccccc21`, the efficacy in experiment [1] is 62.9%. Further, the AC50 – broadly, the concentration giving half of the maximal activity seen – in experiment [2] is 5.62 µM (active); in experiment [3], 5.01 µM (active); in experiment [4], 5.01 µM (active).
Take `CC(=O)O[C@]1(C(C)=O)CC[C@H]2[C@@H]3C=C(Cl)C4=CC(=O)CC[C@]4(C)[C@H]3CC[C@@]21C`: the efficacy in experiment [1] was 83.2%. The AC50 in experiment [2], in experiment [3] and in experiment [4] was 28.2 µM (active) each time.
`CC(=O)c1ccc2c(c1)N(CCCN1CCC(CCO)CC1)c1ccccc1S2`: the efficacy in experiment [1] was 62.5%. The figures for the half-maximal activity concentration (AC50) in experiment [2], in experiment [3] and in experiment [4] were 3.16 µM (active), 2.82 µM (active) and 2.82 µM (active), respectively.
For `CN(C(=O)CN(CCO)CC(=O)N(C)C(C)(C)Cc1ccccc1)C(C)(C)Cc1ccccc1`, the efficacy in experiment [1] was 43.4%. The results for the AC50 in experiment [2], in experiment [3] and in experiment [4] were 7.94 µM (active), 5.62 µM (active) and 5.62 µM (active), respectively.
In the case of `CC1(C)[C@H](C(=O)O)N2C(=O)C[C@H]2S1(=O)=O`, in experiment [1], the efficacy is 90.1%. In addition, the AC50 in experiment [2] is 15.8 µM (active); in experiment [3], 11.2 µM (active); in experiment [4], 11.2 µM (active).
`C[C@@H](CN(C)C)CN1c2ccccc2Sc2ccccc21`: in experiment [1], the efficacy is 66.9%. For the same molecule, the concentration at half-maximal activity (AC50) is 8.91 µM (active) in experiment [2], 10 µM (active) in experiment [3] and 10 µM (active) in experiment [4].
With `CCCCC1C(=O)N(c2ccccc2)N(c2ccc(O)cc2)C1=O` (centres undefined), the efficacy in experiment [1] is 73.1%. Also, the values for the AC50 in experiment [2] and in experiment [4] were 28.2 µM (active) and 39.8 µM (active), respectively. Also, the outcome in experiment [3] was inactive.
For `CN1CCN(CCC(=O)N2c3ccccc3Sc3ccc(C(F)(F)F)cc32)CC1`, in experiment [1], the efficacy is 68.9%. Further, the figures for the AC50 in experiment [2], in experiment [3] and in experiment [4] were 4.47 µM (active), 2.82 µM (active) and 2.82 µM (active), respectively.
On to `C/C(=C(/OCCOc1ccc(Cl)cc1)c1ccc(Cl)cc1Cl)n1ccnc1`, for which, in experiment [1], the efficacy was 81.6%. Besides, the AC50 in experiment [2] and in experiment [4] was 39.8 µM (active) in each case. In addition, the outcome in experiment [3] was inactive.
`O=C(CCC1CCN(Cc2ccccc2)CC1)c1ccc2c(c1)NCCCC2`: the efficacy in experiment [1] was 114%. Besides, the AC50 in experiment [2], in experiment [3] and in experiment [4] was 7.08 µM (active) in each case.
Consider `Cc1cc(C(C)(C)C)c(O)c(C)c1CC1=NCCN1`, for which the efficacy in experiment [1] is 52%. Besides, the concentration at half-maximal activity (AC50) in experiment [2] and in experiment [4] was 39.8 µM (active) throughout. For the same molecule, the outcome in experiment [3] was inactive.
`CC(=O)NC(Cc1ccccc1)C(=O)O` (centres undefined): the efficacy in experiment [1] is 29.9%. Further, the call in experiment [2], in experiment [3] and in experiment [4] was inactive.
Take `CCC(CN)=C(c1ccccc1)c1ccccc1`: the efficacy in experiment [1] was 124%. Besides, the AC50 in experiment [2], in experiment [3] and in experiment [4] was 17.8 µM (active) in each case.
As for `Fc1ccc(C(c2ccc(F)cc2)N2CCN(C/C=C/c3ccccc3)CC2)cc1`, the efficacy in experiment [1] is 37.6%. Moreover, the figures for the half-maximal activity concentration (AC50) in experiment [2], in experiment [3] and in experiment [4] were 12.6 µM (active), 11.2 µM (active) and 11.2 µM (active), respectively.
As for `Cc1cc(C2CCCCC2)n(O)c(=O)c1`, in experiment [1], the efficacy is 53.2%. Also, the half-maximal activity concentration (AC50) in experiment [2] and in experiment [4] was 39.8 µM (active) in each case. Moreover, the outcome in experiment [3] was inactive.
Turning to `CSc1ccc(/C=C2/C(C)=C(CC(=O)O)c3cc(F)ccc32)cc1`, in experiment [1], the efficacy was 33.8%. Further, the result in experiment [2], in experiment [3] and in experiment [4] was inactive.
As for `Cc1ccc(N(CC2=NCCN2)c2cccc(O)c2)cc1`, in experiment [1], the efficacy was 66%. Also, the concentration at half-maximal activity (AC50) in experiment [2] was 35.5 µM (active); in experiment [3], 31.6 µM (active); in experiment [4], 31.6 µM (active).
For `CC(C)(C)c1ccc(C(=O)CCCN2CCC(OC(c3ccccc3)c3ccccc3)CC2)cc1`, the efficacy in experiment [1] is 47.5%. For the same molecule, the AC50 in experiment [2] was 7.94 µM (active); in experiment [3], 8.91 µM (active); in experiment [4], 8.91 µM (active).
Take `CCOC(=O)C1=C(C)NC(C)=C(C(=O)OCC)C1c1ccccc1/C=C/C(=O)OC(C)(C)C`: the efficacy in experiment [1] was 50%. The call in experiment [2], in experiment [3] and in experiment [4] was inactive.
As for `O=C(O)c1cn(-c2ccc(F)cc2)c2cc(N3CCNCC3)c(F)cc2c1=O`, in experiment [1], the efficacy was 23.7%. In addition, the result in experiment [2], in experiment [3] and in experiment [4] was inactive.
On to `O=c1[nH]c2ccccc2n1CCCN1CCN(C(c2ccccc2)c2ccccc2)CC1`, for which the efficacy in experiment [1] was -120%. Besides, the AC50 in experiment [2] was 12.6 µM (active); in experiment [3] it was 3.98 µM (active); in experiment [4], 3.98 µM (active).
On to `O=C(NC1CCN(CCc2c[nH]c3ccccc23)CC1)c1ccccc1`, for which, in experiment [1], the efficacy was 90.8%. In addition, the half-maximal activity concentration (AC50) in experiment [2] is 25.1 µM (active); in experiment [3], 35.5 µM (active); in experiment [4], 35.5 µM (active).
In the case of `Cc1cccc(CN2CCN(C(c3ccccc3)c3ccc(Cl)cc3)CC2)c1` (centres undefined), in experiment [1], the efficacy was 38.6%. In addition, the half-maximal activity concentration (AC50) in experiment [2], in experiment [3] and in experiment [4] was 22.4 µM (active) throughout.
Regarding `CC(C)C[C@@H]1[C@H](c2ccccc2)OC(=O)N1CCCN1CCCCCC1`, the efficacy in experiment [1] was 64.2%. The results for the AC50 in experiment [2], in experiment [3] and in experiment [4] were 12.6 µM (active), 8.91 µM (active) and 8.91 µM (active), respectively.
With `COc1cc(N)c(Cl)cc1C(=O)NC1CCN(Cc2ccccc2)CC1`, in experiment [1], the efficacy is 43.1%. In addition, the half-maximal activity concentration (AC50) in experiment [2] is 31.6 µM (active); in experiment [4] it was 39.8 µM (active). For the same molecule, the result in experiment [3] was inactive.

Values taken from PubChem BioAssay (NCATS).
